Results on 39 compounds are retold here after PubChem BioAssay.

SMILES strings stand for the structures. Values without a mark were called inactive. The rule behind the calls is not given here.

The term inhibition denotes the drop in the measured response relative to a control, in per cent.

The target of the test is Pantothenate synthetase (Mycobacterium tuberculosis (strain ATCC 25618 / H37Rv)) (UniProt P9WIL5). As to the kind of experiment: Coupled enzyme confirmation of inhibitors against recombinant Mtb PanC (AID 375).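 Note: 0% = full reaction with vehicle and 100% = no enzyme background.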 The following applies: coupled enzyme assay; at 10 µM, hits give high values.
Chain of Pantothenate synthetase (Mycobacterium tuberculosis (strain ATCC 25618 / H37Rv)) (P9WIL5 whole entry, looked up): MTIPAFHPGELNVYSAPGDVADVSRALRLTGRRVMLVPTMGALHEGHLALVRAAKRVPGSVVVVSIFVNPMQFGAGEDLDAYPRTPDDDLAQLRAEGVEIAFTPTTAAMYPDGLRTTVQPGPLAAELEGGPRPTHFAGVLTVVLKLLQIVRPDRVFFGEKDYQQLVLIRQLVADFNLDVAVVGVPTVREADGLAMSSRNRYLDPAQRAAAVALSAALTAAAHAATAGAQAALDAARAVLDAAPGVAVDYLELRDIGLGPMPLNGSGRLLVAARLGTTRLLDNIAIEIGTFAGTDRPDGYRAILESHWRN
Take `CC1CCCN(S(=O)(=O)c2coc(C(N)=O)c2)C1` (centres undefined): the inhibition was 0%.

As to `O=C(CCn1c(=O)c2sccc2n(CC(=O)NCc2ccco2)c1=O)NCc1ccccc1`, the inhibition was 3%.

As for `Cc1cccc(-n2ncc3c(N4CCC5(CC4)OCCO5)ncnc32)c1`, the inhibition is 7%.

For the compound `CC1C(O)=C(c2nc3ccccc3[nH]2)C(=N)N1c1ccccc1` (centres undefined), the inhibition is 9%.

`COCCCN(C)C1CCN(C(=O)Nc2ccc(F)cc2)CC1`: the inhibition was 0%.

Take `CCOCCCNC(=O)Cn1cc2c(n1)CCCCC2`: the inhibition is 2%.

Take `NS(=O)(=O)c1cc2c(cc1Cl)NC(C(Cl)Cl)NS2(=O)=O` (centres undefined): the inhibition is 2%.

Turning to `CCOC(=O)Nc1c(O)ccc2oc(C)c(-c3ccccc3)c12`, the inhibition was 0%.

With `CC(=O)Nc1cccc(OCC(O)Cn2cnc3ccccc32)c1` (centres undefined), the inhibition is 0%.

In the case of `COc1ccc(-c2ccc(-c3nnc(-c4ccncc4)o3)cc2)cc1`, the inhibition was 4%.

For the compound `Cc1ccccc1CSc1nnc(C)c(=O)[nH]1`, the inhibition is 0%.

In the case of `CC(=O)Nc1ccc(Cc2ccncc2)cc1`, the inhibition is 0%.

Consider `CC(C)Oc1cccc(-c2cc(C(=O)N3CCN(S(C)(=O)=O)CC3)c3ccccc3n2)c1`, for which the inhibition was 5%.

As to `CCCc1cc(=O)[nH]c(/N=C(\N)Nc2ccccc2)n1`, the inhibition was 6%.

On to `CCCCOc1ccc(C(=O)CCN2CCCCC2)cc1`, for which the inhibition was 9%.

`O=C(Nc1nnc(C2CCCC2)s1)C1CCN(S(=O)(=O)c2ccc(Cl)cc2)CC1`: the inhibition is 0%.

Regarding `c1ccc(Cc2ccc(OCCn3cncn3)cc2)cc1`, the inhibition was 0%.

Regarding `CCOC(=O)CSc1nnc([C@H](C)NC(=O)OC(C)(C)C)o1`, the inhibition was 0%.

For the compound `COc1ccc(-c2noc(C3CCCN(C(=O)CCc4ccccc4)C3)n2)cc1` (centres undefined), the inhibition is 0%.

`COc1ccccc1N1CCN(c2nc3ccccc3nc2C(C#N)C(=O)OC(C)C)CC1` (centres undefined): the inhibition is 1%.

As for `O=C(Oc1ccc2c(c1)CCC2)N1CCOCC1`, the inhibition was 0%.

On to `COC(=O)c1ccccc1NC(=O)Nc1cc(C)cc(C)n1`, for which the inhibition is 2%.

For the compound `COc1ccc2c(c1)C(=O)N(c1ccccc1OC)C(=O)C2`, the inhibition was 0%.

With `CCN1C(=O)c2cccc3c(NC(=O)c4ccc5c(c4)OCCO5)ccc1c23`, the inhibition was 0%.

For `COc1ccccc1C(=O)NCCc1nc2ccccc2n1C`, the inhibition is 1%.

As for `Cc1ccc(S(=O)(=O)NC(C)C(=O)Nc2ccc(C(N)=O)cc2)cc1` (centres undefined), the inhibition is 0%.

As for `CCOC(=O)C1(C)NC(c2ccc(OC)c(OC)c2)C2C(=O)N(CC)C(=O)C21` (centres undefined), the inhibition was 9%.

Take `Cc1ccccc1N1OC2C(=O)N(c3ccc(F)cc3)C(=O)C2C1c1ccccn1` (centres undefined): the inhibition is 3%.

With `COCCOC(=O)c1c(C)oc2ccc(NS(=O)(=O)c3ccc(F)cc3)cc12`, the inhibition is 3%.

On to `COCc1nnc(NS(=O)(=O)c2ccc(Br)cc2)s1`, for which the inhibition was 2%.

Take `CCOC(=O)N1CCC(NC(=O)C2CCCN(C(=O)c3cc4sccc4n3C)C2)CC1` (centres undefined): the inhibition is 0%.

Turning to `O=C(COc1ccccc1F)NC1CC1`, the inhibition is 3%.

On to `COc1ccc(S(=O)(=O)Nc2ccccc2SC)cc1C`, for which the inhibition was 0%.

Turning to `CCOC(=O)c1cc2sccc2n1CC(=O)Nc1ccc2c(c1)OCCO2`, the inhibition is 0%.

In the case of `CCc1c(C)nc(N2CCN(Cc3ccccc3)CC2)[nH]c1=O`, the inhibition is 3%.

On to `COc1cccc(C(c2nnnn2Cc2ccccc2)N2CCN(C(=O)c3ccco3)CC2)c1OC` (centres undefined), for which the inhibition is 4%.

Consider `COc1ccc(-n2c(Cc3cccn3C)nnc2SCC(=O)NCC2CCCO2)cc1` (centres undefined), for which the inhibition was 11%.

For `COc1cc(NC(=O)CN(c2cc(C)cc(C)c2)S(=O)(=O)c2c(C)noc2C)cc(OC)c1`, the inhibition was 0%.

For the compound `Cc1ccc2nc(NC(=O)CN(C)S(=O)(=O)c3cccc4nsnc34)sc2c1`, the inhibition is 0%.
